Data as given in PubChem BioAssay AID463173 (ICCB-Longwood Screening Facility, Harvard Medical School, 2010).
Screen size: about 52,000 compounds; about 4,300 (8.3%) were called active. Shown is part of a subset that was picked to be rich in actives. Values without a mark were called inactive. Cut-off read from the data, not from the text of the source: active = survival mostly below about 52% (no sharp cut-off); inactive = mostly above about 56%.

Each molecule was assayed on DeltatarO mutant (assay: S. aureus survival, RN4220 and DeltatarO strains – OD600, teichoic acid synthesis inhibitors, primary screen (AID 463173)). Conditions: S. aureus RN4220 wild type/DeltatarO growth, OD600, 18 h, hits give low values, screened at 18.75 µg/mL (by protocol).

Structure (SMILES)	survival
COc1ccc(C(=O)Nc2nnc(S(=O)(=O)N3CCOCC3)s2)cc1	99%
c1ccc(CNCC2COc3ccccc3O2)cc1 (stereo not drawn)	114%
Cc1ccccc1OCc1nnc(SCC(=O)N(Cc2ccccc2)C(C)(C)C)o1	59% (active)
CCOc1ccccc1Nc1sc(C(=O)c2ccc(Cl)cc2)c(N)c1S(=O)(=O)c1ccccc1	25% (active)
CCOC(=O)c1c(S(=O)(=O)NCC(=O)N2CCN(c3ccccc3OC)CC2)c(C)n(C)c1C	77%
CC(C)COc1ccc(C(=O)N(Cc2ccc(N(C)C)cc2)Cc2ccco2)cc1	71%
CCCCn1c(=NC(=O)C(C)(C)Oc2ccc(Cl)cc2)c(C(=O)OCC)cc2c(=O)n3ccccc3nc21	60%
Cc1cccc(-c2noc(CN(C(=O)c3ccccc3Cl)C(C)C)n2)c1	62%
CCC(=O)N1CCc2cc(Br)cc(S(=O)(=O)N3CCN(c4ccccc4)CC3)c21	73%
COc1ccc(/C=C\c2onc(C)c2S(=O)(=O)N2CCC(C(=O)Nc3ccc(Cl)cc3)CC2)cc1	65%
O=C(Nc1ccc2nc(SCC(=O)N3CCCC3)sc2c1)c1cccc(Br)c1	57%
COC(=O)c1ccc(C(=O)OC)c(NC(=O)c2ccc(-c3ccccc3)s2)c1	126%
CCc1cc(C(=O)OC)c(NC(=O)CC2SC(=NC)N(C)C2=O)s1 (stereo not drawn)	106%
COc1ccc(NC(=O)c2nc(S(=O)(=O)Cc3ccc(C)cc3)ncc2Cl)cc1	32% (active)
CCC(Sc1nc2nccnc2c(=O)n1Cc1ccc(OC)cc1)C(=O)NC1CCCCC1 (stereo not drawn)	104%
COc1ccc(NC(=O)C(C)n2nc(-c3ccc(C)c(C)c3)ccc2=O)cc1OC (stereo not drawn)	69%
O=C(Nc1ccc(F)c(F)c1)c1cc(S(=O)(=O)NC2CCCCCC2)ccc1F	54%
CCOc1cccc2cc(-c3nc(-c4ccccc4C)no3)c(=O)oc12	76%
CCCCC(=O)N1CCN(c2nc3c(C)c(C)ccc3s2)CC1	46% (active)
CCOc1ccc(C(=O)Oc2c(Sc3ccccc3)c(C)nn2C(C)(C)C)cc1OCC	57%
O=C(Nc1nnc(N2CCCCCC2)s1)Nc1cc(F)ccc1F	103%
CCc1cccc(Nc2c3c(nc4ncnn24)CCC3)c1	95%
O=C(Nc1cccc(F)c1)c1ccc(-c2ccccc2)s1	82%
O=C(Nc1ccc(F)cc1F)c1cc(S(=O)(=O)N2CCCCC2)c[nH]1	83%

Structure (SMILES)	survival
Cc1cccc(CN2C(=O)c3ccccc3S(=O)(=O)c3ccc(C(=O)OCC4CCCO4)cc32)c1 (stereo not drawn)	90%
CCOc1nc(NCCO)nc(NCCC2=CCCCC2)n1	67%
CN(Cc1ccco1)S(=O)(=O)c1nnc(NC(=O)c2cccc(Cl)c2)s1	5% (active)
Cc1ccccc1OCCCn1c(CCNC(=O)C2CCCCC2)nc2ccccc21	61%
Cc1ccc(Nc2c(-c3ccc(C)cc3)nc3ccc(C)cn23)cc1	117%
Cc1ccc(C)c(N2CCN(c3nc4ccc(C)cc4nc3-n3nc(C)cc3C)CC2)c1	102%
O=C1CC(c2nc(-c3ccc(Cl)cc3)no2)CN1c1ccc2c(c1)OCCO2 (stereo not drawn)	115%
Cc1cccc(-c2nc(SCC(=O)Nc3ccc4c(c3)OCCO4)c(-c3ccccc3)[nH]2)c1	58%
CC(C)c1cc(C(=O)NC(C)c2ccccc2)no1 (stereo not drawn)	50%
Cc1ccc(CCNC(=O)CCCn2nc(C)c3c(C)n(-c4ccccc4)nc3c2=O)cc1	87%
O=C(NC(=S)NCc1ccccc1)c1ccco1	71%
Cc1ccc(OCc2cc(=O)n3c4c(sc3n2)CCCC4)cc1C	82%
Cc1c(Cl)cccc1NC(=O)c1ccc(C(=O)Nc2cccc(Cl)c2C)cc1	81%
Cc1ccc(Cl)cc1N1CCN(CCCNc2ncnc3onc(-c4ccc(F)cc4)c23)CC1	80%
CCC(C)c1ccc(NC(=O)CSc2nncn2N)cc1 (stereo not drawn)	76%
CCOc1ccc(-c2c(C)nn3c(C)c(C(=O)Nc4cccc(Cl)c4C)cnc23)cc1OCC	76%
COc1nc(-c2ccccc2)ccc1-c1noc(C(C)C)n1	91%
CN=C1SC(CC(=O)NC)C(=O)N1C (stereo not drawn)	86%
Cn1nc(-c2ccccc2F)c2cc(C(=O)NCc3cccc(Cl)c3)sc21	41% (active)
CCOc1cc(C2c3c(-c4ccccc4O)n[nH]c3C(=O)N2Cc2cccnc2)ccc1O (stereo not drawn)	93%
Cc1oc(C)c2c(=O)cc(-c3ccc4c(c3)OCO4)cc(OC(=O)c3ccccc3Br)c12	106%
Cc1cccc(C)c1NC(=O)C(c1ccccc1)N(Cc1ccco1)C(=O)Cn1nnc2ccccc21 (stereo not drawn)	74%
CCOc1ccc(NC(=O)C2CCCN(c3nn4cc(-c5ccc(OC)cc5)nc4s3)C2)cc1 (stereo not drawn)	113%
Cc1cc(C)n2c(Nc3ccccc3C)c(-c3cccs3)nc2n1	84%

Structure (SMILES)	survival
COc1cc(-c2noc(-c3ccc(NC4CCCCC4)c([N+](=O)[O-])c3)n2)cc(OC)c1OC	76%
COC(=O)c1ccccc1NC(=O)c1ccc2c(c1)CCN2S(C)(=O)=O	94%
CC(=O)N1C(Nc2ccc(C)cc2)CCN1c1ccccc1 (stereo not drawn)	81%
Cn1cc(S(=O)(=O)c2ccccc2)c(=O)c2cc(F)c(N3CCN(c4ccccc4)CC3)cc21	116%
Cc1ccccc1CS(=O)(=O)c1ncc(Cl)c(C(=O)Nc2nnc(C(C)C)s2)n1	30% (active)
Cc1ccc(OCc2nc3ccccc3n2Cc2ccccc2Cl)cc1	-8% (active)
O=C(OCC(=O)N1CCc2ccccc21)c1ccccc1	92%
CCc1ccc(C(=O)c2cn(CC(=O)Nc3ccc4c(c3)OCO4)c3ccc(Cl)cc3c2=O)cc1	72%
CCOC(=O)c1cc(-c2ccc(C)cc2)n(CC(=O)Nc2ccc(OC)c(Cl)c2)c1C	67%
COc1ccccc1-c1nnc2n(CCc3ccccc3)c(=O)c3ccccc3n12	69%
CCN(CC)c1ccc(NC(=O)Cn2ncc3c(C)n(Cc4ccccc4F)c(C)c3c2=O)c(C)c1	79%
COc1ccc(C(=O)N/C(=C\c2cn(S(=O)(=O)N(C)C)c3ccccc23)C(=O)NCCCn2ccnc2)cc1	85%
O=C(NCCO)c1ccc(-c2nnc(Nc3ccc(OC(F)(F)Cl)cc3)c3ccccc23)cc1	72%
O=C(O)c1cc(N2C(=O)C3CC=CCC3C2=O)ccc1NCc1cccnc1 (stereo not drawn)	90%
CCn1c(=O)c2cc(C(=O)NCCc3ccc(OC)c(OC)c3)sc2c2ccccc21	42% (active)
Cc1ccc2c(c1)-c1onc(C(=O)N(C)c3ccc(F)cc3)c1CO2	65%
COc1cc(N(C(=O)Cn2nnc3ccccc32)C(C(=O)NCC2CCCO2)c2ccc(F)cc2)ccc1-n1cnnn1 (stereo not drawn)	105%
Cc1ccc(SCC(=O)Nc2ccc3oc(-c4ccccc4F)nc3c2)cc1	57% (active)
O=C(Cn1c(C(=O)NCC2CCCO2)cc2sccc21)c1ccccc1 (stereo not drawn)	103%
CC1(NS(=O)(=O)c2ccccc2)CCS(=O)(=O)C1 (stereo not drawn)	98%
COc1ccc(NC(=O)CCn2nc(-c3ccccc3OC)c3c(C)cc(C)nc32)cc1	70%
Cc1ccc(-c2noc(CCCC(=O)NCc3ccco3)n2)cc1	53%
COc1cccc(CNC(=O)c2ccc3c(Cl)c4c(nc3c2)CCCC4)c1	49% (active)
COC(=O)CN1C(=O)CSc2ccc(S(=O)(=O)Nc3cc(C)ccc3C)cc21	25% (active)

Structure (SMILES)	survival
Cc1ccc[n+](CC(=O)c2cccs2)c1	106%
Cc1ccc(-c2[nH]c3c(c2-c2c(-n4cccc4)n(C)c(=O)[nH]c2=O)c(=O)[nH]c(=O)n3C)cc1	65%
COc1ccc(-n2nc3cc(C)c(NC(=O)Cc4ccc(Cl)cc4)cc3n2)cc1	56%
COc1cccc(CNC(=O)C2CCN(c3nc4ccc(Cl)cc4[nH]3)CC2)c1	101%
O=C(Cn1ccc2cc(S(=O)(=O)N3CCCCC3)ccc21)NCCc1ccccc1Cl	-4% (active)
CCN(CC)C(=O)C1CCN(C(=O)c2cnn(-c3ccccc3)c2-n2cccc2)CC1	83%
Cc1ccccc1NS(=O)(=O)c1ccc2c(c1)NC(=O)CCS2	64%
Cc1ccc(NC(=O)CSc2cn(CC(=O)N3CCCC3)c3ccccc23)cc1Cl	84%
CN1CCN(C(=O)c2ccccc2C(=O)O)CC1	96%
O=C(NCc1ccccc1)c1nc(S(=O)(=O)Cc2ccccc2)ncc1Cl	18% (active)
COc1ccccc1N1CCN(CC(O)COc2cc(C)cc(C)c2)CC1 (stereo not drawn)	71%
O=C(CSc1nnc(-c2cccc(F)c2)o1)N1c2ccccc2Sc2ccccc21	114%
Cc1oc2ncn(C)c(=O)c2c1C(=O)NCCCN(Cc1ccccc1)C(C)C	72%
O=C(Nc1ccc(Cl)cc1C(F)(F)F)c1cc(S(=O)(=O)NCc2ccccc2)ccc1F	130%
Cc1ccc(OCc2nc(-c3ccc(C(=O)N4CCN(c5cc(Cl)ccc5C)CC4)cc3)oc2C)cc1	76%
CCc1cccc(NC(=O)Cn2c(C(=O)OC)cc3occc32)c1	92%
c1ccc(C(c2cccs2)c2c[nH]c3ccccc23)cc1 (stereo not drawn)	-1% (active)
CC(C)c1ccc(C(=O)Nc2cccc3cccnc23)cc1	-1% (active)
COC(=O)c1cc2sccc2n1Cc1ccc(F)cc1Cl	65%
Cc1ccc(Cn2ccn(CC(=O)Nc3c(C)cc(C)cc3C)c(=O)c2=O)cc1	47%
O=C(CSc1nc(-c2ccc(F)cc2)[nH]c1-c1ccccc1)Nc1ccccc1	67%
